Assay outcomes: PubChem, National Center for Advancing Translational Sciences (NCATS)
UDG counterscr: UDG inhibition counter-screen; FRET deamination/UDG coupled assay, UDG read, 4 h; Potency, µM (titrated, usually from 115 µM), without a hit: top-dose activity change, negative = inhibition, usual class: inhibitors; 0.14% of 91,000 active; AID 1347430; note: nearly all actives have a fitted effect of over 65% in size
AID inh: activation induced cytidine deaminase inhibition; AID deamination FRET fluorescence, UDG-coupled, 4 h; Potency, µM (highest dose often 115 µM), hits mostly inhibitors; 0.32% of 91,000 active; Q9GZX7; AID 1347428; note: nearly all actives have a fitted effect of over 25% in size
Target sequence (Q9GZX7 whole entry, looked up): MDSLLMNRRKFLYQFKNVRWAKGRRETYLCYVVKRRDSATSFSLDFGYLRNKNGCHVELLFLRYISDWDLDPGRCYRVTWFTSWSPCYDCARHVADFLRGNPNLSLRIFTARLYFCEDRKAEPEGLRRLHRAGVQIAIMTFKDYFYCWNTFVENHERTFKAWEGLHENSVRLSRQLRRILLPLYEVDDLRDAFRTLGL
An asterisk follows results filed as active; i = inactive; ? = inconclusive; [ ] = another dose, or the depositor's remark. An excerpt weighted towards active compounds, which were near 0.47% of everything screened. Calls come from the whole dose curve; as a rule, active = well fitted curve in the direction sought with a large enough effect; inconclusive = small, poorly fitted or top-dose-only effect, or another doubt; inactive = no such curve, though single readings can be large; an effect the other way counts as inactive or inconclusive. % is set by controls: 0 for no effect and ±100 for the full control effect; potency is the fitted concentration of half-maximal effect.

SMILES	UDG counterscr	AID inh
COc1ccc(CNC(=O)c2cnn3c(C)c(Cc4c(F)cccc4Cl)c(C)nc23)cc1	-17.0%	35.5µM*
COc1ccccc1C(=O)Nc1ccc2nc(N3CCC(C)CC3)cc(C)c2c1	-17.6%	?
Cc1ccc(C)c(OCCn2c(C3CC(=O)N(Cc4ccc(F)cc4)C3)nc3ccccc32)c1 (stereo not given)	79.4µM*	28.2µM*
O=C1Cc2cc(S(=O)(=O)N3CCCCC3)cc3c2N1CCC3	89.1µM*	?
CC(C)C(=O)Nc1ccc(Cl)cc1F	-2.0%	i
COc1ccc(C(=O)Nc2ccc(-c3nc4ccccc4o3)cc2)cc1OC	2.8%	i
CN(C)c1ccc(C(=O)NCc2ccc3c(c2)CCN3C(=O)c2ccccc2)cc1	79.4µM*	i
COc1ccc(S(=O)(=O)Cc2ccc(C(=O)N3CCN(c4cc(C)ccc4C)CC3)o2)cc1	89.1µM*	?
CCc1ccc(CNC(=O)C(CC)n2nc(C)c3c(C)n(-c4ccccc4)nc3c2=O)cc1 (stereo not given)	-20.2%	70.8µM*
Cc1ccc(N)c2cccnc12	-4.6%	i
CCOCCCNC(=O)Cn1cc2c(n1)-c1c(oc(C(=O)N3CCCC3)c1C)CC2	?	79.4µM*
Clc1cc(Cl)cc(CNCCN2CCCC2)c1	-4.2%	i
CCCCNC(=O)c1cnn2c(C)c(Cc3c(C)cc(C)cc3C)c(C)nc12	-27.6%	?
CCN1CCN(c2nc3c(c(=O)[nH]c(=O)n3C)n2CC(O)COc2ccccc2)CC1 (stereo not given)	1.3%	i
Cc1ccc(S(=O)(=O)NC(c2ccccc2)c2ccccn2)s1 (stereo not given)	12.3%	i
COC1=C(OC)C(=O)c2ccccc2C1=O	-16.7%	44.7µM*
CCc1ccc(NC(=O)C2CCCN(S(=O)(=O)c3ccc(F)cc3)C2)cc1 (stereo not given)	-0.7%	i
Cc1cc(-n2c(C)nc3ccccc3c2=O)ccc1NC(=O)c1cccc([N+](=O)[O-])c1C	89.1µM*	i
CC#CCCC(=O)Nc1ccc(C)cc1	0.4%	i
CCc1ccc(CN(Cc2ccco2)C(=O)c2ccc(OC)cc2)cc1	-9.4%[57.5 µM]	39.8µM*
CCOCCCNCc1sccc1C	-1.6%	i
Cc1ccc(Nc2c(-c3c[nH]c4ccccc34)nc3cc(C)ccn23)cc1	79.4µM*	?
Cc1nc2c(C(=O)NCc3ccccc3)c[nH]n2c(=O)c1Cc1ccccc1Cl	-3.8%	89.1µM*
COc1ccc(-n2c(SCc3nc(-c4ccc(C)cc4)no3)nnc2-c2ccccc2)cc1	-5.0%	i
CCc1nn2c(=O)cc(COC(=O)c3ccc(NC(=O)C4CCCCC4)cc3)nc2s1	1.5%	i
SMILES	UDG counterscr	AID inh
Cc1cc2ccccn2c1/C=C/C(=O)C(F)(F)F	-1.9%	i
COc1ccc2c(c1)Cc1sc(NC(=O)c3cccc(F)c3)nc1-2	-9.8%	?
CCc1cccc(NC(=O)c2c(C)oc3ncnc(N4CCCCC4)c23)c1	89.1µM*	i
O=C(Cn1cnc2nc3c(cc2c1=O)CCCC3)N1CCN(c2cccc(C(F)(F)F)c2)CC1	-8.1%	i
COc1cc(C(=O)Oc2ccccc2C#N)cc(Cl)c1OC(C)C	-3.7%	i
CC(C)c1ccc(SCc2nc3c(c(=O)[nH]c(=O)n3C)n2C)cc1	7.4%	i
CC(C)CN(CC(C)C)CC(O)Cn1cc(/C=C/C(=O)c2ccccc2)c2ccccc21 (stereo not given)	-16.1%	?
Cc1ccc(-c2noc(CNC(=O)CN(C)S(=O)(=O)c3ccc(Cl)cc3)n2)cc1	-6.2%	i
COc1ccc(Nc2nc(NCCO)c3nccnc3n2)cc1	1.0%	i
CC(=O)[C@]1(O)Cc2c(O)c3c(c(O)c2[C@@H](O[C@H]2C[C@H](N)[C@H](O)[C@H](C)O2)C1)C(=O)c1ccccc1C3=O	61.9%	11.2µM*
Cc1ccc(C)c(N(C)C(=O)C2CCN(c3ncnc4c3nc3n4CCCCC3)CC2)c1	-10.1%	79.4µM*
COc1ccc(-n2c(=O)c3c4c(sc3n(Cc3ccc(C(C)(C)C)cc3)c2=O)CCC4)c(OC)c1	?	35.5µM*
CC(C)C(=O)Nc1ccc(CNC(=O)c2cc[n+]([O-])cc2)cc1	-9.6%	i
Cc1cccc(CN2CCC(CNc3ncnc4onc(-c5ccc(Cl)cc5)c34)CC2)c1	-22.2%	20µM*
Cc1ccccc1-c1noc(CSc2nnc(Cc3ccccc3)n2-c2ccc(F)cc2)n1	?	20µM*
COc1ccc(CNC(=O)CCC(=O)N2CC3CCCN3c3ccccc32)c(OC)c1 (stereo not given)	-5.0%	i
CCOc1ccc(-n2c(SCc3nc(-c4ccc(OC)cc4)no3)nnc2-c2ccncc2)cc1	79.4µM*	?
COC(=O)C1CCN(C(=O)COC(=O)c2cccc3c(=O)c(C)c(-c4ccccc4)oc23)CC1	-3.6%	i
CCc1ccc(C(=O)c2cn(CC(=O)Nc3ccc(F)c(F)c3)c3cc(OC)c(OC)cc3c2=O)cc1	-16.8%	i
CNC(=O)NC(=O)C(C)Sc1cccc2cccnc12 (stereo not given)	-7.1%	i
Cc1nn(-c2ccc3nnc(C)n3n2)c2c1C(c1cccc(OC(C)C)c1)CC(=O)N2 (stereo not given)	10.9%	i
Cc1ccc(C(=O)c2cn(Cc3ccccc3F)c3cc4c(cc3c2=O)OCCO4)cc1	-12.2%	?
Cc1ccn2c(Nc3ccccc3)c(-c3c[nH]c4ccccc34)nc2c1	5.8%	i
CCCCc1noc(CN2CCC(c3nc4cc(Cl)ccc4o3)CC2)n1	-11.3%	i
O=C(CN1CCN(c2ccc(F)cc2)CC1)NC1CCS(=O)(=O)C1 (stereo not given)	8.8%	i
SMILES	UDG counterscr	AID inh
CC(NC(=O)c1ccc(C2SCCS2)cc1)c1cc2ccccc2o1 (stereo not given)	-0.5%	i
FC(F)(F)c1ccc(Sc2ccc(C(F)(F)F)cn2)nc1	-10.3%	i
CCC(C(=O)NCc1cccc(Br)c1)n1nc(C)c2c(C)n(-c3ccccc3)nc2c1=O (stereo not given)	-19.4%	?
COC(=O)CN1C(=O)CSc2ccc(S(=O)(=O)Nc3cccc(Cl)c3)cc21	7.1%	i
COc1ccc(-c2csc(N3N=C(C)CC3c3cc(OC)c(OC)c(OC)c3)n2)cc1 (stereo not given)	89.1µM*	?
CC(C)(C)c1ccc(C(=O)NNC(=S)Nc2ccccc2)cc1	3.0%	i
CCOCCCNC(=O)c1cc2c(-c3ccc(OC)c(OC)c3)nn(C)c2s1	0.1%	i
CC1=C(C(=O)OC(C)(C)C)C(c2ccc(Cl)cc2)NC(=O)N1 (stereo not given)	0.7%	i
CCOC(=O)c1ccc(NC(=O)CC2Nc3cccc4cccc(c34)NC2=O)cc1 (stereo not given)	-3.6%	?
OCCNc1nc(Nc2ccc(Br)cc2)nc2nccnc12	-4.0%	?
COc1ccccc1CNC(=O)CN(C)c1nn2c(=O)cc(C)nc2s1	1.0%	i
COc1ccc(S(=O)(=O)N(CC(=O)NCc2ccccc2)c2ccc(C)cc2)cc1OC	-7.9%	i
C=CCc1ccccc1OCCSc1nc(-c2ccc(C(C)(C)C)cc2)nc2cc(=O)[nH]n12	-23.3%	?
O=c1n(Cc2cccc(F)c2)c2ccccc2c2nc(-c3ccccc3)nn12	3.1%[57.5 µM]	i
CC(C)CNc1oc(-c2ccc([N+](=O)[O-])cc2)nc1C#N	-1.6%	i
